Common to all, as to assay: NCI-60 one-dose screen, 48 h (100 = growth as untreated, 0 = no growth, -100 = all killed)
Holding throughout (conditions): 10 µM unless noted

The test system of experiment [1] is T-47D breast.
The test system of experiment [2] is BT-549 breast.
Experiment [3] deals with MDA-MB-435 melanoma.
The test system of experiment [4] is SW-620 colon.
For experiment [5], the system named is MCF7 breast.
Experiment [6] relates to HCT-116 colon.
The subject of experiment [7] is HCC-2998 colon.
Experiment [8] relates to KM12 colon.

Compounds without any hit were thinned out: in the full panel of roughly 83,000, 20% have a hit.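 Activity criterion: percent growth below 10, measured after cells in 96-well plates were exposed to a single compound concentration for 48 hours.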 A number with no mark means an inactive call. Activity calls are given as the source filed them.

Take `COc1ccc(-c2cn(-c3ccc(Cl)cc3)c(SCC(=O)c3ccc([N+](=O)[O-])cc3)n2)cc1`: the growth in experiment [1] is 83.4%; in experiment [2], 89.7%; in experiment [3] it was 79.5%; in experiment [4] it was 86.1%; in experiment [5], 82.4%; in experiment [6], 74.6%. Moreover, the growth in experiment [7] was 103%; in experiment [8], 94.8%.
As for `Cn1cccc1/C=C1\C(=O)Nc2ccccc21`, the growth in experiment [1] is 18.2%; in experiment [2], 89.6%; in experiment [3], 103%; in experiment [4], 99.5%; in experiment [5], 12.3%; in experiment [6], 102%. The growth in experiment [7] is 48.8%; in experiment [8], 21.8%.
In the case of `COc1cccc(OC)c1Oc1c(-c2nc3ccccc3s2)c(C)nn1-c1ccccc1`, the growth is 42.1% in experiment [1]; 36.3% in experiment [2]; 88.1% in experiment [3]; 88% in experiment [4]; 82.1% in experiment [5]; 53.8% in experiment [6]. Besides, the growth is 81.9% in experiment [7] and 59.7% in experiment [8].
As for `Cc1c(Cl)cccc1C(=O)Nc1nc2c(s1)CN(C(=O)Nc1cccc(C(F)(F)F)c1)CC2`, the growth in experiment [1] is 46%; in experiment [2], 33.6%; in experiment [3] it was -22% (active); in experiment [4], 33.4%; in experiment [5] it was 12.6%; in experiment [6] it was 13.3%. Besides, the growth in experiment [7] was 11.7%; in experiment [8], 14.5%.
For `CCN(C(=O)N1CCN(c2cc3c(cc2F)c(=O)c(C(=O)O)cn3C2CC2)CC1)c1nc(-c2ccc(C)cc2)cs1`, the growth in experiment [1] was 25.5%; in experiment [2], -11.3% (active); in experiment [3], 16.2%; in experiment [4], 18.5%; in experiment [5], 6.09% (active); in experiment [6], 12.4%. For the same molecule, the figures for the growth in experiment [7] and in experiment [8] were 21.1% and 10.6%, respectively.
Regarding `COc1cc(-c2nc3ccc(C)cc3[nH]2)ccc1OCC(=O)N=Nc1c(O)[nH]c2ccc(Cl)cc12`, the growth in experiment [1] was -43.2% (active); in experiment [2] it was 68.5%; in experiment [3], -2.5% (active); in experiment [4], -58.9% (active); in experiment [5], -64.9% (active); in experiment [6] it was -34.9% (active). The growth in experiment [7] is -32.5% (active); in experiment [8], -40.1% (active).
As for `Cc1ccc(C)c2c1C(O)(C#Cc1ccccc1)c1ccccc1C2(O)C#Cc1ccccc1` (stereo not drawn), the growth in experiment [1] was 38.5%; in experiment [2], 68%; in experiment [3], 47.9%; in experiment [4], 53.5%; in experiment [5], 28.9%; in experiment [6], 43.3%. In addition, the growth in experiment [7] is 87.4%; in experiment [8], 50.1%.
Take `CCOC(=O)c1n[nH]n2c1nc(=O)c1cnn(C)c12`: the growth in experiment [1] was 96.5%; in experiment [2], 133%; in experiment [3] it was 105%; in experiment [4], 108%; in experiment [5] it was 92.8%; in experiment [6] it was 114%. The growth in experiment [7] is 100%; in experiment [8], 95.7%.
For `NC(=O)c1c(NC(=O)c2ccc(Cl)cc2)sc2c1CCC(=O)C2`, the growth in experiment [1] was 35.9%; in experiment [2], 25.1%; in experiment [3], 94.5%; in experiment [4], 12.7%; in experiment [5], 57.8%; in experiment [6] it was 8.72% (active). The growth is 104% in experiment [7] and 42.1% in experiment [8].
For `CNC(=O)c1cc(Oc2ccc3nc(NC(=O)Nc4ccc(Cl)c(Cl)c4)sc3c2)ccn1`, the growth is 21.3% in experiment [1]; 32.1% in experiment [2]; 22.6% in experiment [3]; 50.4% in experiment [4]; 32.2% in experiment [5]; -13.3% (active) in experiment [6]. Besides, the growth in experiment [7] is 63.4%; in experiment [8] it was 56.8%.
Take `CS(=O)(=O)Nc1cncc(-c2ccc3ncnc(Nc4ccc(F)c(Cl)c4)c3c2)c1`: the growth in experiment [1] was -9.57% (active); in experiment [2] it was 32.4%; in experiment [3], 49%; in experiment [4] it was 43.1%; in experiment [5], 13.1%; in experiment [6], 19.6%. In addition, the growth in experiment [7] was 66%; in experiment [8], 59.4%.
As to `CN(Cc1cnc2nc(N)nc(N)c2n1)c1c(Cl)cc(C(=O)NC(CCC(=O)O)C(=O)O)cc1Cl` (stereo not drawn), the growth was 53.2% in experiment [1]; 21.9% in experiment [2]; 25.7% in experiment [3]; 29.1% in experiment [4]; 19.2% in experiment [5]; 18.9% in experiment [6]. For the same molecule, the growth is 20.9% in experiment [7] and 29.6% in experiment [8].
Take `CCOC(=O)c1ccc2c(c1)c1c(C)c3ccncc3c(C)c1n2C`: the growth is -3.13% (active) in experiment [1]; 21.1% in experiment [2]; 3.03% (active) in experiment [3]; 0.329% (active) in experiment [4]; 1.8% (active) in experiment [5]; 0.263% (active) in experiment [6]. The growth in experiment [7] is 4.25% (active); in experiment [8] it was 0.78% (active).
As to `CCCCCCCCn1ccc2cc(NC(=O)Cn3cc(CN4CCN(CC)CC4)nn3)ccc21`, the growth in experiment [1] is 58.2%; in experiment [2], 71.8%; in experiment [3] it was -84% (active); in experiment [4], -43% (active); in experiment [5], 38.9%; in experiment [6], 61.8%. Besides, the values for the growth in experiment [7] and in experiment [8] were -12.2% (active) and 77.8%, respectively.
Consider `CCNc1nc(-c2ccc(F)cc2)c(C#N)c(=O)n1C`, for which the growth in experiment [1] is 39.3%; in experiment [2], 42.1%; in experiment [3], 75.2%; in experiment [4] it was 69.3%; in experiment [5], 63.4%; in experiment [6], 52.1%. In addition, the growth in experiment [7] was 88.8%; in experiment [8], 72.1%.
`C=NNc1ccccc1`: the growth in experiment [1] was 90.6%; in experiment [2], 91.6%; in experiment [3], 105%; in experiment [4] it was 102%; in experiment [5], 83.3%; in experiment [6], 80.7%. Also, the values for the growth in experiment [7] and in experiment [8] were 94.5% and 80.5%, respectively.

Values taken from PubChem BioAssay (NCI).
